Experimental data as given in PubChem BioAssay (EPA / NIEHS).
Calls of active or inactive are those of the source. The calls were made as follows: active = hit-call score of the fitted dose curve at least 0.9, where 1 is the maximum; inactive = score below 0.9.

Legend:
[1] = molecular target: Paired box protein Pax-6 (Homo sapiens) (UniProt P26367); test: ATG_Pax6_CIS: Attagene CIS-FACTORIAL HepG2 Assay for human Paired Box 6 (PAX6) (AID 2282956); conditions: HepG2 CIS-FACTORIAL PAX6 reporter transcription, RNA readout; actives raise or lower the signal
Sequence of Paired box protein Pax-6 (Homo sapiens) (P26367 whole entry, looked up): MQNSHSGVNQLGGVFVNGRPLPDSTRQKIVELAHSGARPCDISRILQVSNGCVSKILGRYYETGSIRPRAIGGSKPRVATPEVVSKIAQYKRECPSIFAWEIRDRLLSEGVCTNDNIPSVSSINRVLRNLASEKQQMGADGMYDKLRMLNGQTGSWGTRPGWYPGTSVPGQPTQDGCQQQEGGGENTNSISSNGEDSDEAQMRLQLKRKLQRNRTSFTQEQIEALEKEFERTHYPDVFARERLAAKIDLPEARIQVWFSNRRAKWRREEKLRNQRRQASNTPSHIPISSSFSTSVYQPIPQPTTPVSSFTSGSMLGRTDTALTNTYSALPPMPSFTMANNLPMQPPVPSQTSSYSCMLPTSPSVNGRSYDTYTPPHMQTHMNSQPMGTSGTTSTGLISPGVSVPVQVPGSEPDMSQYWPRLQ
How it was run: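 Readout: reporter transcript fluorescence after RT-PCR and capillary electrophoresis. Cells: HepG2, transiently transfected with cis-regulated MRTUs. Exposure 24 h. Gain or loss of signal fitted bidirectionally relative to DMSO.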

[2] = ATG_PXRE_CIS: Attagene CIS-FACTORIAL HepG2 Assay for human Pregnane X Receptor Element (PXRE) (AID 2282957); conditions: HepG2 Attagene CIS-FACTORIAL PXRE reporter, mRNA; actives raise or lower the signal
How it was run: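 Fluorescent capillary electrophoresis of amplified reporter cDNA gave the signal, collected 24 h after dosing HepG2 cells that held transfected cis-element reporter constructs.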

[3] = ATG_PPRE_CIS: Attagene CIS-FACTORIAL HepG2 Assay for human Peroxisome Proliferator-activated Response Element (PPRE) (AID 2282958); conditions: HepG2 PPRE cis-element reporter, Attagene transcription factor profiling; actives raise or lower the signal
How it was run: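 PPRE activity in HepG2: transient cis-reporter transfection, 24 h compound incubation, reporter mRNA by RT-PCR and CE fluorescence; gain/loss fitted against DMSO.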

[4] = ATG_RORE_CIS: Attagene CIS-FACTORIAL HepG2 Assay for human RAR-related Orphan Receptor Element (RORE) (AID 2282959); conditions: HepG2 Attagene cis-factorial RORE reporter, mRNA; actives raise or lower the signal
How it was run: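 A 24-hour exposure of transfected HepG2 hepatoma cells precedes RNA isolation and reporter RT-PCR. Labeled products are digested with HpaI and resolved by capillary electrophoresis, with gain or loss of signal scored relative to DMSO.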

[5] = ATG_Sox_CIS: Attagene CIS-FACTORIAL HepG2 Assay for human SRY-box transcription factor (SOX) (AID 2282960); conditions: HepG2 Attagene cis-factorial SOX reporter, mRNA; actives raise or lower the signal
How it was run: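 HepG2, cis reporter units, 24 h exposure. Reporter mRNA: RT-PCR → FAM labelling → HpaI → CE fluorescence. Bidirectional fit vs DMSO.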

[6] = ATG_SREBP_CIS: Attagene CIS-FACTORIAL HepG2 Assay for human Sterol Regulatory Element Binding (SREBP) (AID 2282962); conditions: HepG2 Attagene cis-factorial SREBP reporter, mRNA; actives raise or lower the signal
How it was run: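 Readout: fluorescent reporter-transcript peaks resolved by capillary electrophoresis after RT-PCR. Cells were human HepG2 carrying transfected cis-promoter reporter constructs, dosed for 24 h. Gain or loss of signal was fitted against DMSO controls.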

[7] = molecular target: Signal transducer and activator of transcription 3 (Homo sapiens) (UniProt P40763); test: ATG_STAT3_CIS: Attagene CIS-FACTORIAL HepG2 Assay for human Signal Transducer and Activator of Transcription 3 (STAT3) (AID 2282963); conditions: HepG2, Attagene cis-factorial STAT3 reporter transcription; actives raise or lower the signal
Sequence of Signal transducer and activator of transcription 3 (Homo sapiens) (P40763 whole entry, looked up, the tested form may be a part): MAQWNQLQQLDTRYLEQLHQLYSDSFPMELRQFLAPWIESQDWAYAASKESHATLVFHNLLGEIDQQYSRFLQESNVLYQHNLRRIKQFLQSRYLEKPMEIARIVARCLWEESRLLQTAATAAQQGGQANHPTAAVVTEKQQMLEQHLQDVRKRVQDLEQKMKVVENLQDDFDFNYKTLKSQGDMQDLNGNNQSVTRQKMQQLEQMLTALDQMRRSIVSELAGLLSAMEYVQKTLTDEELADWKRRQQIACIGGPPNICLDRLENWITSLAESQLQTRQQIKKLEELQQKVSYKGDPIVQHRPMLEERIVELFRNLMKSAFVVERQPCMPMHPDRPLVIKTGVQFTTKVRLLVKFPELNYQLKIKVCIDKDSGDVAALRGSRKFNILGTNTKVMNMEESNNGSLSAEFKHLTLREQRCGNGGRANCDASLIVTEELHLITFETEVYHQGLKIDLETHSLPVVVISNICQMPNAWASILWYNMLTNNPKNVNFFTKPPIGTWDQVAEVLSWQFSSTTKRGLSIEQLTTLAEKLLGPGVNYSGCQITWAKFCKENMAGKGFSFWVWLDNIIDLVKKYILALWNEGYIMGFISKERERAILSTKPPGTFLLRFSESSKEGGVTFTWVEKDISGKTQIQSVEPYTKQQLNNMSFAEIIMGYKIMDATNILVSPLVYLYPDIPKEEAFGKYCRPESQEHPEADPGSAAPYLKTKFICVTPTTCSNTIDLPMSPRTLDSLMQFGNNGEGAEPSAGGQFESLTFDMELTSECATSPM
How it was run: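 Readout: fluorescent reporter mRNA fragments resolved by capillary electrophoresis. Setup: HepG2 transfected with MRTUs reporting endogenous transcription-factor activity, dosed 24 h. Gain or loss of signal fitted bidirectionally against DMSO control.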

[8] = ATG_TA_CIS: Attagene CIS-FACTORIAL HepG2 Assay for human TA Basal Promoter (AID 2282964); conditions: HepG2 Attagene CIS-factorial TA basal promoter reporter; actives raise or lower the signal
How it was run: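 Multiplexed mRNA reporter assay, HepG2, 24 h. Reporter cDNA amplified, 6-FAM primer-extended, HpaI-cut, CE-sized; DMSO = negative control and baseline.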

[9] = ATG_TCF_b_cat_CIS: Attagene CIS-FACTORIAL HepG2 Assay for human T-Cell-Factor with beta-catenin (TCF/b-cat) (AID 2282965); conditions: HepG2 TCF/beta-catenin cis-reporter transcription, actives raise or lower the signal
How it was run: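 HepG2 cells transiently transfected with cis-promoter-driven multiplexed reporter units; reporter mRNA measured 24 h after dosing by RT-PCR, FAM labelling, HpaI digestion and capillary electrophoresis. Bidirectional fitting relative to DMSO baseline.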

[10] = molecular target: Transcription factor Sp1 (Homo sapiens) (UniProt P08047); test: ATG_Sp1_CIS: Attagene CIS-FACTORIAL HepG2 Assay for human Specificity Protein 1 (Sp1) (AID 2282961); conditions: HepG2 Sp1 cis-reporter transcription, actives raise or lower the signal
Sequence of Transcription factor Sp1 (Homo sapiens) (P08047 whole entry, looked up, the tested form may be a part): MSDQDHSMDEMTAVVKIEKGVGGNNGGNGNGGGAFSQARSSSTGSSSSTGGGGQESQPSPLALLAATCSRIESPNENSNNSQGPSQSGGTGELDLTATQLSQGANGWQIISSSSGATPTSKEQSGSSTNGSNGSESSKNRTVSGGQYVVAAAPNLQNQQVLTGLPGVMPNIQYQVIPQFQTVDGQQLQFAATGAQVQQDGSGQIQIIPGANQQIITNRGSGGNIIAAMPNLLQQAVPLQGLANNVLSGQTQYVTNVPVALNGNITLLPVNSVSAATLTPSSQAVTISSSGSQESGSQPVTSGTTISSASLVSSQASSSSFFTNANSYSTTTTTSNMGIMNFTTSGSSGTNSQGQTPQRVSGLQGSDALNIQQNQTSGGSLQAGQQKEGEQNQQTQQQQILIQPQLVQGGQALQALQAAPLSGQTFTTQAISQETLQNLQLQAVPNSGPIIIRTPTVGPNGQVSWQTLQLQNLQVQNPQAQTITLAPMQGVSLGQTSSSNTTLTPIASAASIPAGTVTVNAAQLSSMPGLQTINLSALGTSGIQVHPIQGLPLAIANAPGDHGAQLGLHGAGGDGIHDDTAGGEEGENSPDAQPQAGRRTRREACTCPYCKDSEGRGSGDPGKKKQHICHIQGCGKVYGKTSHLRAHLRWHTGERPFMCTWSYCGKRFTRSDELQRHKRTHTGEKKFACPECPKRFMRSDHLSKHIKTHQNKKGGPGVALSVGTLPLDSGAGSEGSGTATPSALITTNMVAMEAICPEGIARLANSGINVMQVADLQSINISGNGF
How it was run: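 Liver-derived HepG2 cells, cis-element reporter library, 24 h treatment; RNA isolated, cDNA amplified with reporter-specific primers, FAM-labeled fragments sized on capillary analyzer. DMSO baseline, bidirectional curve fit.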

Measured: AC50

CCCCC(CC)COC(=O)c1ccccc1O (stereo not given)
active: [2] 15.3 µM
not listed: [10]
inactive: all other assays above

CCN(CCC#N)c1ccc(N=Nc2c(Cl)cc([N+](=O)[O-])cc2Cl)cc1
active: [2] 1.67 µM
not listed: [10]
inactive: all other assays above

CCCCCCCCCCCSCC(=O)O
inactive: [2] | [7] | [9]
active: [1] 100 µM | [3] 5.09 µM | [4] 51.6 µM | [10] 151 µM | [8] 98 µM

CC(C)(c1cc(Br)c(OCCO)c(Br)c1)c1cc(Br)c(OCCO)c(Br)c1
active: [1] 17.4 µM | [2] 0.484 µM | [6] 18 µM | [8] 15.3 µM | [9] 7.14 µM
inactive: [3] | [5] | [10] | [7]

c1ccc(CCCc2ccncc2)cc1
active: [2] 27 µM
not listed: [6] | [10]
inactive: all other assays above

CCCCCCOc1cc(C)c(O)c(C)c1C
active: [2] 3.01 µM
not listed: [10]
inactive: all other assays above

FC(F)(F)C(=NOCC1OCCO1)c1ccc(Cl)cc1
active: [2] 12.1 µM | [3] 130 µM
not listed: [10]
inactive: all other assays above

CCCCCCCCC(=O)OCC
not listed: [10]
inactive: all other assays above

CCCCNc1ccc(NCCCC)c2c1C(=O)c1ccccc1C2=O
active: [2] 0.886 µM
not listed: [6]
inactive: all other assays above

[Cl][Nd]([Cl])[Cl]
not listed: [5] | [8]
inactive: all other assays above

O=C(c1ccccc1)c1ccc(O)c(O)c1O
active: [2] 26.9 µM
not listed: [5] | [10]
inactive: all other assays above

CCCOCCOCCOCCO
not listed: [10]
inactive: all other assays above

CC(C)CCCC(C)CC=O (stereo not given)
active: [2] 65.1 µM
not listed: [5] | [8]
inactive: all other assays above

C=CC=CC=CCCCCC
active: [2] 6.94 µM
not listed: [10]
inactive: all other assays above

CCCCCC/C=C\CCCCCCCC(=O)O
not listed: [5]
inactive: all other assays above

NC(=O)NNC(N)=O
not listed: [10]
inactive: all other assays above

O=c1n(CCO)c(=O)n(CCO)c(=O)n1CCO
not listed: [6]
inactive: all other assays above

O=c1cc[nH]c(=S)[nH]1
not listed: [10]
inactive: all other assays above

CC(=O)Oc1ccc(C)cc1
not listed: [8] | [10]
inactive: all other assays above

c1ccc(CNCc2ccccc2)cc1
active: [2] 36 µM
not listed: [8] | [10]
inactive: all other assays above

COC(=O)/C=C\C(=O)O
active: [2] 30.7 µM
not listed: [5]
inactive: all other assays above

CC1=CC[C@H]2C[C@@H]1C2(C)C
not listed: [5]
inactive: all other assays above

COC(=O)c1c(C)cc(O)c(C)c1O
not listed: [5] | [8]
inactive: all other assays above

C=CC(C)(CCC=C(C)C)OC(=O)CC(C)C (stereo not given)
active: [2] 6.26 µM | [6] 118 µM
not listed: [10]
inactive: all other assays above

O=S(=O)(O)c1ccc2cc(O)c(S(=O)(=O)O)cc2c1
active: [1] 151 µM | [9] 66.9 µM
not listed: [10]
inactive: all other assays above

O=C1CCCCCN1SSN1CCCCCC1=O
active: [1] 156 µM | [5] 183 µM | [10] 167 µM
not listed: [6] | [8]
inactive: all other assays above
